Several values for one entry are separate records, joined by “and”; a condition that tells them apart may be missing. Identical values can stand only once. In all, about 5,500 compounds went through this assay and about 2,000 (36%) were called active. Inconclusive results (about 18%) are left out. Cut-off read from the data, not from the text of the source: active = normalized growth mostly below about 0.91 (no sharp cut-off); inconclusive = no clear call, values can overlap the other calls; inactive = mostly above about 0.92. This is one part of the list. Where a structure was tested more than once in an assay, its records may differ in their call.
Test: chemical genetic growth profiling, strain panel (AID 1159580);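 note: tested at 20 µM; growth read once vehicle control cultures reached saturation at 30 °C; 1 = growth at the plate median or of vehicle wells; lower values mean less growth of the strain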
Settings: S. cerevisiae deletion strains, growth OD

Measured: normalized growth

CN1CCN(CCCN2c3ccccc3Sc3ccc(C(F)(F)F)cc32)CC1
active: locus YER015W, strain faa2, stronger effect = lower value 0.0802 | locus YER016W, strain bim1, stronger effect = lower value 0.0723 | locus YER110C, stronger effect = lower value 0.293 | locus YER111C, strain swi4, stronger effect = lower value 0.36 | locus YER155C, strain BEM2, stronger effect = lower value 0.12 | locus YER167W, strain BCK2, stronger effect = lower value 0.0606 | locus YFR010W, strain ubp6, stronger effect = lower value 0.0817 | locus YGL086W, strain mad1, stronger effect = lower value 0.0657 | locus YGL167C, strain pmr1, stronger effect = lower value 0.0948 | locus YGL173C, strain kem1, stronger effect = lower value 0.216 | locus YGL227W, strain vid30, stronger effect = lower value 0.0831 | locus YGL240W, strain doc1, stronger effect = lower value 0.554 | locus YGL248W, strain PDE1, stronger effect = lower value 0.0581 | locus YGL253W, strain hxk2, stronger effect = lower value 0.0605 | locus YGR135W, strain pre9, stronger effect = lower value 0.0937 | locus YGR229C, strain SMI1, stronger effect = lower value 0.0673 and 0.0769 | locus YGR252W, strain gcn5, stronger effect = lower value 0.138 | locus YHR013C, strain ard1, stronger effect = lower value 0.169 | locus YHR027C, strain rpn1, stronger effect = lower value 0.0682 | locus YHR079C, strain IRE1 (second series), stronger effect = lower value 0.0763 | locus YHR094C, strain hxt1, stronger effect = lower value 0.0748 | locus YHR129C, strain ARP1, stronger effect = lower value 0.0646 | locus YHR142W, strain chs7, stronger effect = lower value 0.0848 | locus YHR200W, strain rpn10, stronger effect = lower value 0.0811 | locus YIL066C, strain RNR3, stronger effect = lower value 0.0614 | locus YIL073C, strain SPO22, stronger effect = lower value 0.113 | locus YIR030C, strain dcg1, stronger effect = lower value 0.0766 | locus YJL092W, strain hpr5, stronger effect = lower value 0.0707 | locus YJL095W, strain BCK1 (second series), stronger effect = lower value 0.0585 | locus YJL115W, strain asf1, stronger effect = lower value 0.0851 | locus YJL129C, strain trk1, stronger effect = lower value 0.0827 | locus YJL134W, strain LCB3, stronger effect = lower value 0.108 | locus YJL154C, strain vps35, stronger effect = lower value 0.0623 | locus YJL164C, strain tpk1, stronger effect = lower value 0.0715 | locus YJL166W, strain qcr8, stronger effect = lower value 0.0701 | locus YJL168C, strain set2, stronger effect = lower value 0.0656 | locus YJL187C, strain SWE1 (second series), stronger effect = lower value 0.0593 | locus YJL187C, strain SWE1, stronger effect = lower value 0.0715 | locus YJR043C, strain POL32, stronger effect = lower value 0.0718
0.0545 (active) and 0.948 (inactive): locus YHR030C, strain SLT2, stronger effect = lower value
0.0646 (active) and 0.977 (inactive): locus YJL095W, strain BCK1, stronger effect = lower value
0.0702 (active) and 0.956 (inactive): locus YGR078C, strain PAC10, stronger effect = lower value
inactive: locus YER002W, strain NOP16, stronger effect = lower value 1.07 | locus YER155C, strain BEM2 (second series), stronger effect = lower value 1.01 | locus YGL078C, strain dbp3, stronger effect = lower value 0.978 | locus YHR079C, strain IRE1, stronger effect = lower value 0.961 | locus YIL125W, strain kgd1, stronger effect = lower value 0.982 | locus YJR066W, strain TOR1, stronger effect = lower value 0.915
